Screens deposited in PubChem by NMMLSC.
This is a sample that favours compounds with a hit; in the whole collection about 0.93% have one here.
RPL19A-GFP yeast = RPL19A-GFP expression modulators in yeast, primary screen, cell-based, S. cerevisiae, multiplex flow cytometry, MLPCN | actives 0.3% (n = 330,000) | AID 2025, 2009 | S. cerevisiae RPL19A-GFP strain, 3 h; stronger effect = lower value | percent response vs DMSO, % at 10 µM;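 active = percent response vs DMSO below 50%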;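 note: median channel GFP fluorescence of the barcoded RPL19A-GFP strain; ratio of sample median GFP to plate DMSO average so 100% = DMSO; lower means less RPL19A-GFP as with rapamycin TOR inhibition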
MEP2 TOR yeast = modulators of MEP2-GFP levels in yeast, primary screen, S. cerevisiae, multiplex flow cytometry, MLPCN library; GFP response vs DMSO, % at 10 µM; actives 0.51% (n = 330,000); S. cerevisiae MEP2-GFP strain, 3 h; 100% = DMSO control level;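 active = GFP response versus DMSO above a set limit, roughly screen mean plus 3 SD, cut at about 180% in these data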;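 note: median GFP fluorescence of the barcode-gated MEP2-GFP cells per well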
CIT2 TOR yeast = modulators of CIT2-GFP expression in yeast, primary screen, S. cerevisiae, GFP fusion, multiplex flow cytometry, MLPCN library; S. cerevisiae CIT2-GFP strain, 3 h; 100 means same as DMSO wells; GFP response vs DMSO, % at 10 µM; actives 0.065% (n = 320,000); AID 2029, 2009;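 active = GFP response relative to DMSO above a set limit, near the screen mean plus 3 SD, cut at about 150% in these data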;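 note: ratio of well median GFP fluorescence to mean of DMSO wells on the plate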
LAP4-GFP MLPCN = modulators of LAP4-GFP expression in yeast, primary screen, S. cerevisiae, multiplex flow cytometry, MLPCN library; 3 h; median GFP as percent of DMSO wells; GFP response vs DMSO, % at 10 µM; actives 0.34% (n = 320,000);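 active = GFP response vs DMSO above a set limit, about the screen mean plus 3 SD, cut at about 150% in these data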
AGP1-GFP MLPCN = modulators of AGP1-GFP expression in yeast TOR pathway, primary screen, cell-based, multiplex flow cytometry, S. cerevisiae, MLPCN library. 3 h; GFP as percent of DMSO wells. GFP response vs DMSO, % at 10 µM. actives 0.02% (n = 320,000). AID 2066, 2009;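 active = GFP response relative to DMSO above a set limit, near screen average plus 3 SD, cut at about 150% in these data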;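 note: median GFP channel fluorescence of the gated AGP1 strain per well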
LAP4-GFP pick2 = LAP4-GFP expression modulators in yeast, confirmation, cell-based, second cherry pick, flow cytometry | S. cerevisiae LAP4-GFP strain, 3 h | GFP response vs DMSO, % at 10 µM | shares compounds with LAP4-GFP MLPCN | actives 20% (n = 590) | AID 2621, 2010;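 active = GFP signal as percent of the solvent control above about 150%, meaning raised reporter expression, limit read from the data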;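 note: ratio of well median GFP fluorescence to plate DMSO mean so 100% = DMSO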
MEP2-GFP pick2 = modulators of MEP2-GFP levels in yeast, confirmation, S. cerevisiae, flow cytometry GFP, second cherry picks | shares compounds with LAP4-GFP MLPCN | actives 10% (n = 590) | S. cerevisiae MEP2-GFP strain, 3 h | GFP response vs DMSO, % at 10 µM;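 active = GFP signal above 150% of the solvent control wells, that is a rise of more than half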;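 note: median channel GFP fluorescence of all gated yeast cells per well; ratio of median GFP to plate DMSO average so 100% = DMSO level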
RPL19A GFP CP2 = RPL19A-GFP modulators in TOR pathway yeast, confirmation, cell-based, S. cerevisiae, flow cytometry, second cherry pick; shares compounds with LAP4-GFP MLPCN; AID 2623, 2010; GFP response vs DMSO, % at 10 µM; S. cerevisiae RPL19A-GFP strain, 3 h; stronger effect = lower value; 100% means same as DMSO wells; actives 3% (n = 590);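 active = under 65% GFP response relative to DMSO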;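 note: median GFP channel fluorescence per well over the all cells gate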
CIT2-GFP pick2 = modulators of CIT2-GFP expression in yeast, confirmation, flow cytometry, second cherry pick, single plex; shares compounds with LAP4-GFP MLPCN; S. cerevisiae CIT2-GFP strain, 3 h; DMSO control wells read 100%; GFP response vs DMSO, % at 10 µM; actives 8% (n = 590); AID 2624, 2010;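 active = GFP response vs DMSO above about 150%, limit read from the data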;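 note: median green fluorescence per well over all gated yeast cells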
AGP1-GFP pick2 = AGP1-GFP expression modulators, hit retest, confirmation, cell-based, flow cytometry, S. cerevisiae, cherry pick set 2; shares compounds with LAP4-GFP MLPCN; S. cerevisiae AGP1-GFP strain, 3 h; percent response vs DMSO, % at 10 µM; 590 tested, under 10 active;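 active = over 150 percent of DMSO response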;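 note: median GFP channel fluorescence over all cells without mother daughter split; sample median GFP divided by mean DMSO control so 100% equals DMSO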
s288c autofluor = compound autofluorescence in yeast s288c, dose response, artefact control for yeast TOR pathway GFP screen, s288c strain. shares compounds with LAP4-GFP MLPCN. S. cerevisiae s288c, 520 nm autofluorescence, flow cytometry, 3 h; stronger effect = higher value; zero means same as solvent-only cells. fluorescence change (kMESF span) at 33 µM. 610 tested, under 10 active. AID 2757, 2010;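 active = fluorescence span over the dose series, or activity score, above about 33, limit read from the data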
s288c autofl DR = autofluorescence of compounds in yeast s288c, dose response, artefact control for yeast TOR pathway GFP screen, primary hits, KU SAR, s288c parental; shares compounds with LAP4-GFP MLPCN; S. cerevisiae s288c parental, compound autofluorescence, flow cytometry, 3 h; fluorescence change (span) at 33 µM; 110 tested, under 10 active;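 active = fluorescence change span, or the activity score built from it, above 25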
TORC1 bypass gr = wild-type yeast growth inhibition sparing TORC1 bypass cells, mechanism study for yeast TOR pathway GFP screen, BY4741 wild type, TORC1 bypass strain; shares compounds with LAP4-GFP MLPCN; S. cerevisiae BY4741 spot growth rating, 48-72 h; stronger effect = lower value; growth rating (0-3) at 30 µM; 120 tested, under 10 active; AID 504456, 2011;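 active = growth rating at most 1 for wild type yeast while the TORC1 bypass strain still grows fully, rated 3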
Active calls of the source: *.

What do the screens show for `Nc1nc(Nc2ccccc2F)nc(Nc2cccc(F)c2)c1[N+](=O)[O-]`?
s288c autofl DR: 0.21; TORC1 bypass gr: 3

Results for CSc1cccc(NC(=O)CCNS(=O)(=O)c2ccc3[nH]c(=O)oc3c2)c1 ?
RPL19A-GFP yeast: 96; MEP2 TOR yeast: 96; CIT2 TOR yeast: 97; LAP4-GFP MLPCN: 101; AGP1-GFP MLPCN: 96

Results for COC(=O)CCCC1=CC2=CC(=O)C(C)(OC(=O)CCc3ccccc3)C(=O)C2=CO1 (stereo unspecified) ?
RPL19A-GFP yeast: 88; MEP2 TOR yeast: 88; CIT2 TOR yeast: 51; LAP4-GFP MLPCN: 156*; AGP1-GFP MLPCN: 51; LAP4-GFP pick2: 112; MEP2-GFP pick2: 93; RPL19A GFP CP2: 103; CIT2-GFP pick2: 102; AGP1-GFP pick2: 89; s288c autofluor: -0.2

How did CC(C)[C@@]1(c2ccc(Cl)cc2)ON(c2ccccc2C(F)(F)F)C1=O do in these assays?
RPL19A-GFP yeast: 57; MEP2 TOR yeast: 147; CIT2 TOR yeast: inconclusive; LAP4-GFP MLPCN: 96; AGP1-GFP MLPCN: 20; LAP4-GFP pick2: 102; MEP2-GFP pick2: 98; RPL19A GFP CP2: 102; CIT2-GFP pick2: 107; AGP1-GFP pick2: 97; s288c autofluor: -0.1

How did NC(=O)c1ccc(NC(=O)COC(=O)c2cc3ccccc3cc2O)cc1 do in these assays?
RPL19A-GFP yeast: 99; MEP2 TOR yeast: 103; CIT2 TOR yeast: 105; LAP4-GFP MLPCN: 92; AGP1-GFP MLPCN: 97

Results for CC1=NOC(=O)/C1=C\c1ccc(-c2cc(Cl)ccc2Cl)o1 ?
RPL19A-GFP yeast: 89; MEP2 TOR yeast: 94; CIT2 TOR yeast: 111; LAP4-GFP MLPCN: 167*; AGP1-GFP MLPCN: 55; s288c autofluor: 1.5
